PubChem BioAssay (Tox21)
Values joined by “and” are separate entries in the source; they are usually repeats but may differ in a detail not shown here. Equal entries are not always repeated. Results filed as inconclusive are left out. A call without a number means that no potency is given here. The source holds several records for some structures; these can differ, active in one and inactive in another. Active and inactive are the calls of the source. Unless noted, calls follow the shape of the dose curve; as a rule, active = well fitted curve in the direction sought with a large enough effect in the repeat runs; inconclusive = weak or mixed curves; inactive = no such curve, though single readings can be large; an effect the other way counts as inactive or inconclusive.

Tests used:
[1] = target: Thyrotropin-releasing hormone receptor (Homo sapiens) (UniProt P34981); assay: qHTS assay to identify small molecule agonists of the thyrotropin-releasing hormone receptor (TRHR) signaling pathway (AID 1346891; calls by dose curve; also: series mostly up to about 58 µM)
Sequence of Thyrotropin-releasing hormone receptor (Homo sapiens) (P34981 whole entry, looked up): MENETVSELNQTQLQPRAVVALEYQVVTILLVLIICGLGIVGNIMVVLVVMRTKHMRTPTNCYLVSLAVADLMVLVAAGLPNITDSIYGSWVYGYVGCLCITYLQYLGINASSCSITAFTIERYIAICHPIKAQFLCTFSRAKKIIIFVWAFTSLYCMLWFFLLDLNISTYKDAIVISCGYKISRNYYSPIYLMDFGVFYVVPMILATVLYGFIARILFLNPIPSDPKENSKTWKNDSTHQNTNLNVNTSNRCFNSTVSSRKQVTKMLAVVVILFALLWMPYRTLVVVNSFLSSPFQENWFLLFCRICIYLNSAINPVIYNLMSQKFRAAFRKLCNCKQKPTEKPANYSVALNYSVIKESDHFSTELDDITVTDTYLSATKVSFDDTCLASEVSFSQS
Procedure, shortened: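 Screening of agonists relied on calcium signalling in HEK293 cells expressing human TRHR: dye loading 2 h at 37 °C preceded compound addition and a 3-min fluorescence time course.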

[2] = Human pregnane X receptor (PXR) small molecule agonists, qHTS cell viability counter screen (AID 1346977); also: nearly all actives have a fitted effect of over 50% in size
Procedure, shortened: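 Tox21 qHTS format; PXR-Luc HepG2, 2,000/well, charcoal-stripped FBS 5%. Cpd exposure 24hr. Read: CellTiter-Fluor fluorescence, multiplexed with luciferase.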

[3] = Caspase-3/7 induction in HepG2 cells by small molecules, qHTS assay (AID 1346978); also: nearly all actives have a fitted effect of over 15% in size
Procedure, shortened: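 Caspase-3/7 induction was measured by Caspase-Glo 3/7 luminescence (30 min, room temperature) after a 17 hr compound exposure of wild-type HepG2 cells seeded at 2,000 per well and pre-incubated 5 hr.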

[4] = Caspase-3/7 induction in CHO-K1 cells by small molecules, qHTS cell viability counter screen (AID 1346979); also: nearly all actives have a fitted effect of over 35% in size
Procedure, shortened: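 CellTiter-Fluor viability check, qHTS format: wild-type CHO-K1, 16hr compound treatment, 1hr reagent incubation, fluorescence read.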

[5] = Caspase-3/7 induction in CHO-K1 cells by small molecules, qHTS assay (AID 1346980); also: nearly all actives have a fitted effect of over 15% in size
Procedure, shortened: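 Luminescent Caspase-Glo 3/7 read (30min, room temperature) quantified apoptosis induction. Cells were wild-type CHO-K1, treated with compound for 17hr at 37 C and 5% CO2.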

[6] = Caspase-3/7 induction in HepG2 cells by small molecules, qHTS cell viability counter screen (AID 1346981); also: series mostly up to about 92 µM; nearly all actives have a fitted effect of over 30% in size
Procedure, shortened: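 Wild-type HepG2 cells (2,000/well) were allowed to settle for 5 hr at 37 C, 5% CO2, then dosed with compounds in DMSO by pin transfer. After 16 hr at 37 C, CellTiter-Fluor was added and fluorescence read 1 hr later.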

[7] = target: Nuclear receptor subfamily 1 group I member 2 (Homo sapiens) (UniProt O75469); assay: Human pregnane X receptor (PXR) small molecule agonists, qHTS assay (AID 1346982); also: nearly all actives have a fitted effect of over 35% in size; also: potency is read from the fitted curve at half-maximal effect
Sequence of Nuclear receptor subfamily 1 group I member 2 (Homo sapiens) (O75469 whole entry, looked up): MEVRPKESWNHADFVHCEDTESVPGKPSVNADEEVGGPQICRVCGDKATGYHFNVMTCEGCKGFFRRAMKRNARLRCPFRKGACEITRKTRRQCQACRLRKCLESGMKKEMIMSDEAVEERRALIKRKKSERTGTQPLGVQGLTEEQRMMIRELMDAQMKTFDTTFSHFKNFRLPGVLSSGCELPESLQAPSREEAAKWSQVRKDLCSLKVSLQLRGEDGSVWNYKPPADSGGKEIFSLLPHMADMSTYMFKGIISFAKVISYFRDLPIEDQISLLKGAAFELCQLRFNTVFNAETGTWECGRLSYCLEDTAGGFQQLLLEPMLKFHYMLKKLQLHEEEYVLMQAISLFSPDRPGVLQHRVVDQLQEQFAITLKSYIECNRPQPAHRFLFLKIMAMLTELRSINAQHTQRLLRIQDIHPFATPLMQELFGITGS
Procedure, shortened: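 PXR-Luc HepG2 cells (CYP3A4 promoter-driven luciferase) were seeded in medium with 5% charcoal-stripped FBS, left 5 hr at 37 C, then exposed to compounds in DMSO for 24 hr. Luminescence was read after ONE-Glo addition.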

[8] = target: Acetylcholinesterase (Homo sapiens) (UniProt P22303); assay: Acetylcholinesterase (AChE) small molecule antagonists: colormetric cell-based qHTS assay (AID 1347395; calls by dose curve; also: nearly all actives have a fitted effect of over 30% in size; also: potency is read from the fitted curve at half-maximal effect)
Sequence of Acetylcholinesterase (Homo sapiens) (P22303 whole entry, looked up): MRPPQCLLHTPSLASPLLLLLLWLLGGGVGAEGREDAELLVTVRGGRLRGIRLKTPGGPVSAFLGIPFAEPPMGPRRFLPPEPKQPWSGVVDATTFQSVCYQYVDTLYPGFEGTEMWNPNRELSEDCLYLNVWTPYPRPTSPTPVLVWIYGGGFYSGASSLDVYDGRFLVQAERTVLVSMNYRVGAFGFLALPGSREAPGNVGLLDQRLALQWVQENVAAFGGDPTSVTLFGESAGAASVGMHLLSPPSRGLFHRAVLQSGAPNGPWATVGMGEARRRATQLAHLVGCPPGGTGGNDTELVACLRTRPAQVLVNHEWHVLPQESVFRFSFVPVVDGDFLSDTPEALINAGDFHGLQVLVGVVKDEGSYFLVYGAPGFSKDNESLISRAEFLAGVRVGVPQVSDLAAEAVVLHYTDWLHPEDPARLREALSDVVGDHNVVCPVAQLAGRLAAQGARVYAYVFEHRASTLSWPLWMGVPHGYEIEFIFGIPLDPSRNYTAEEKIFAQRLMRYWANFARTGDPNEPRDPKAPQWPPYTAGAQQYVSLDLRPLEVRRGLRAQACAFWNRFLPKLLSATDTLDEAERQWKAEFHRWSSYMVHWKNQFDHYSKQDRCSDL
Procedure, shortened: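 AChE inhibition read colorimetrically via DTNB–thiocholine in SH-SY5Y cells. Compound 30 min, substrate 90 min, both 37 C.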

[9] = target: Acetylcholinesterase (Homo sapiens) (UniProt P22303); assay: Acetylcholinesterase (AChE) small molecule antagonists: enzyme-based qHTS assay (AID 1347397; calls by dose curve; also: nearly all actives have a fitted effect of over 55% in size; also: potency is read from the fitted curve at half-maximal effect); settings: Potency: AChE enzyme activity inhibition
Procedure, shortened: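 Absorbance-based detection of thiocholine with DTNB served as the read-out. Recombinant human AChE was exposed to compound for 30 min at RT before a 10 min RT incubation with acetylthiocholine.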

[10] = target: Acetylcholinesterase (Homo sapiens) (UniProt P22303); assay: Acetylcholinesterase (AChE) small molecule antagonists: fluorescence cell-based qHTS assay (AID 1347398; calls by dose curve; also: nearly all actives have a fitted effect of over 50% in size; also: potency is read from the fitted curve at half-maximal effect); settings: Potency: AChE activity
Procedure, shortened: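 Fluorimetric cell-based assay: intact SH-SY5Y cells, 30 min compound preincubation at 37 C, acetylthiocholine substrate with thiol probe Thiolite Green, 40 min RT development, fluorescence 490/520 nm.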

[11] = target: Cytochrome P450 2D6 (Homo sapiens) (UniProt P10635); assay: Cytochrome P450 Family 2 Subfamily D Member 6 (CYP2D6) small molecule antagonists: luciferase reporter qHTS assay (AID 1671196); also: nearly all actives have a fitted effect of over 50% in size; also: potency is read from the fitted curve at half-maximal effect
Sequence of Cytochrome P450 2D6 (Homo sapiens) (P10635 whole entry, looked up): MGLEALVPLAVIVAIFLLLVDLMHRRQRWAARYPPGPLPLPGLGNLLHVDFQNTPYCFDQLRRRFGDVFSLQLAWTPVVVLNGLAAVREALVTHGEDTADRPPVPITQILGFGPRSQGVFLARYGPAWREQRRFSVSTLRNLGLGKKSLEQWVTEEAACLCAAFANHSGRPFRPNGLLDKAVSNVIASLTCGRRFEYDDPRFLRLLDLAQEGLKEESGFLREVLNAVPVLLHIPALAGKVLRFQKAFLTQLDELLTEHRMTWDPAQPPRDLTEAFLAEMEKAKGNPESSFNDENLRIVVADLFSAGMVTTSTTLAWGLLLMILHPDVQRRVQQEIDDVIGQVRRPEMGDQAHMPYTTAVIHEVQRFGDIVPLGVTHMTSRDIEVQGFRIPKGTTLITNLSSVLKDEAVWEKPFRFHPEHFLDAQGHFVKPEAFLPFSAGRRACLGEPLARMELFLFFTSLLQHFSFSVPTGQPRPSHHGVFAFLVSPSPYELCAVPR
Procedure, shortened: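 CYP2D6 enzyme–substrate mix was held with compound for 10 min at room temperature, then NADPH regeneration solution was added and the reaction ran 1 h at room temperature. Luciferin product was detected by luminescence after 20 min with detection reagent.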

[12] = target: Cytochrome P450 2C19 (Homo sapiens) (UniProt P33261); assay: Cytochrome P450 Family 2 Subfamily C Member 19 (CYP2C19) small molecule antagonists: luciferase reporter qHTS assay (AID 1671197); also: nearly all actives have a fitted effect of over 65% in size; also: potency is read from the fitted curve at half-maximal effect
Sequence of Cytochrome P450 2C19 (Homo sapiens) (P33261 whole entry, looked up): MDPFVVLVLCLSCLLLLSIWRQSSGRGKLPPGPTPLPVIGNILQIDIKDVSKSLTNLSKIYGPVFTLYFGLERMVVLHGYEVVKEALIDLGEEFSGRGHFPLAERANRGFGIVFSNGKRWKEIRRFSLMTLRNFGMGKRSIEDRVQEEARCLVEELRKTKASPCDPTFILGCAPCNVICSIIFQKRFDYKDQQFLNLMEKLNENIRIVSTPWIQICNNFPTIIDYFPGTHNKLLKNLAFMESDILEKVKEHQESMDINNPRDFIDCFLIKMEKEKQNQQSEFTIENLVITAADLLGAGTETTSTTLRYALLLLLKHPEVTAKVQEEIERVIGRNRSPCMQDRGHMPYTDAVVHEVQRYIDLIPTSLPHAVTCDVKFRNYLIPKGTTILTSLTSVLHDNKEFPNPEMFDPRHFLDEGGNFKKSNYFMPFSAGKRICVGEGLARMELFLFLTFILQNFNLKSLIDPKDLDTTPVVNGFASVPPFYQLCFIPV
Procedure, shortened: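 P450-Glo CYP2C19 system: enzyme-substrate mix with compound 10 min at room temperature, then NADPH regeneration solution, 1 h at 37C. Proluciferin-to-luciferin conversion detected by luminescence after 20 min with detection reagent; ketoconazole as positive control.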

[13] = target: Cytochrome P450 2C9 (Homo sapiens) (UniProt P11712); assay: Cytochrome P450 Family 2 Subfamily C Member 9 (CYP2C9) small molecule antagonists: luciferase reporter qHTS assay (AID 1671198); also: nearly all actives have a fitted effect of over 50% in size; also: potency is read from the fitted curve at half-maximal effect
Sequence of Cytochrome P450 2C9 (Homo sapiens) (P11712 whole entry, looked up): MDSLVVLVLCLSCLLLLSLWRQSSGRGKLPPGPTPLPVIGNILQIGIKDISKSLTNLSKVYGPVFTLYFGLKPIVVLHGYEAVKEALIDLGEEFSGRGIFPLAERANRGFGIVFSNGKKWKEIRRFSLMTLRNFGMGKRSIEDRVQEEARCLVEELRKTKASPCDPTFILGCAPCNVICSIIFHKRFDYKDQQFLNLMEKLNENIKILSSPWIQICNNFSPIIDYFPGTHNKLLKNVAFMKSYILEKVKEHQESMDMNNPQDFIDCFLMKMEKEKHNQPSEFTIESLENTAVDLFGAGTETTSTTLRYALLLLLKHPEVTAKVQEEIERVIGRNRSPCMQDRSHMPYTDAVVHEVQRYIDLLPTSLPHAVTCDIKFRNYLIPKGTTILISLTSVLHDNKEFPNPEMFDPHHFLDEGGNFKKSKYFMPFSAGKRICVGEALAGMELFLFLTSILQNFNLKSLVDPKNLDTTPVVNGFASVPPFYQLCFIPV
Procedure, shortened: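 Enzyme-substrate mix preincubated with compound 10 min at room temperature; reaction started with NADPH regeneration solution, 1 h 37C. Luminescent luciferin product read after 20 min detection reagent.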

[14] = target: Cytochrome P450 1A2 (Homo sapiens) (UniProt P05177); assay: Cytochrome P450 Family 1 Subfamily A Member 2 (CYP1A2) small molecule antagonists: luciferase reporter qHTS assay (AID 1671199); also: nearly all actives have a fitted effect of over 50% in size; also: potency is read from the fitted curve at half-maximal effect
Sequence of Cytochrome P450 1A2 (Homo sapiens) (P05177 whole entry, looked up): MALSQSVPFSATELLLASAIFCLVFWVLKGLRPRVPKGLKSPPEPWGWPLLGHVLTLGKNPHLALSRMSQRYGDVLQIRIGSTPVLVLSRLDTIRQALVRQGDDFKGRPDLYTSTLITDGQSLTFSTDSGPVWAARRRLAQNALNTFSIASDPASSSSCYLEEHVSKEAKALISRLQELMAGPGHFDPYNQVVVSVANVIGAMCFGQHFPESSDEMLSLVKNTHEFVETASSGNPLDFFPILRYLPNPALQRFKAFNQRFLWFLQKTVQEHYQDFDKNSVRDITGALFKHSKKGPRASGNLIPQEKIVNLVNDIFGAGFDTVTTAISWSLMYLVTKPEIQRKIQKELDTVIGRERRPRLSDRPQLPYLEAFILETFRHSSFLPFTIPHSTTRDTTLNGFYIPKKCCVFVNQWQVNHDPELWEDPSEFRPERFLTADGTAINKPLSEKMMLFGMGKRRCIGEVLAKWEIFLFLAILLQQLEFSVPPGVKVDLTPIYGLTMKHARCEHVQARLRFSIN
Procedure, shortened: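 Human CYP1A2 activity measured with a P450-Glo proluciferin substrate; compounds in DMSO preincubated 10 min at room temperature with enzyme-substrate mix, then NADPH regeneration system added for 1 h. Luciferin detection reagent, 20 min, luminescence read.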

[15] = target: Voltage-gated inwardly rectifying potassium channel KCNH2 (Homo sapiens) (UniProt Q12809); assay: Human Ether-a-go-go-Related Gene (hERG) channel small molecule antagonists: fluorescence cell-based qHTS assay (AID 1671200)
Sequence of Voltage-gated inwardly rectifying potassium channel KCNH2 (Homo sapiens) (Q12809 whole entry, looked up): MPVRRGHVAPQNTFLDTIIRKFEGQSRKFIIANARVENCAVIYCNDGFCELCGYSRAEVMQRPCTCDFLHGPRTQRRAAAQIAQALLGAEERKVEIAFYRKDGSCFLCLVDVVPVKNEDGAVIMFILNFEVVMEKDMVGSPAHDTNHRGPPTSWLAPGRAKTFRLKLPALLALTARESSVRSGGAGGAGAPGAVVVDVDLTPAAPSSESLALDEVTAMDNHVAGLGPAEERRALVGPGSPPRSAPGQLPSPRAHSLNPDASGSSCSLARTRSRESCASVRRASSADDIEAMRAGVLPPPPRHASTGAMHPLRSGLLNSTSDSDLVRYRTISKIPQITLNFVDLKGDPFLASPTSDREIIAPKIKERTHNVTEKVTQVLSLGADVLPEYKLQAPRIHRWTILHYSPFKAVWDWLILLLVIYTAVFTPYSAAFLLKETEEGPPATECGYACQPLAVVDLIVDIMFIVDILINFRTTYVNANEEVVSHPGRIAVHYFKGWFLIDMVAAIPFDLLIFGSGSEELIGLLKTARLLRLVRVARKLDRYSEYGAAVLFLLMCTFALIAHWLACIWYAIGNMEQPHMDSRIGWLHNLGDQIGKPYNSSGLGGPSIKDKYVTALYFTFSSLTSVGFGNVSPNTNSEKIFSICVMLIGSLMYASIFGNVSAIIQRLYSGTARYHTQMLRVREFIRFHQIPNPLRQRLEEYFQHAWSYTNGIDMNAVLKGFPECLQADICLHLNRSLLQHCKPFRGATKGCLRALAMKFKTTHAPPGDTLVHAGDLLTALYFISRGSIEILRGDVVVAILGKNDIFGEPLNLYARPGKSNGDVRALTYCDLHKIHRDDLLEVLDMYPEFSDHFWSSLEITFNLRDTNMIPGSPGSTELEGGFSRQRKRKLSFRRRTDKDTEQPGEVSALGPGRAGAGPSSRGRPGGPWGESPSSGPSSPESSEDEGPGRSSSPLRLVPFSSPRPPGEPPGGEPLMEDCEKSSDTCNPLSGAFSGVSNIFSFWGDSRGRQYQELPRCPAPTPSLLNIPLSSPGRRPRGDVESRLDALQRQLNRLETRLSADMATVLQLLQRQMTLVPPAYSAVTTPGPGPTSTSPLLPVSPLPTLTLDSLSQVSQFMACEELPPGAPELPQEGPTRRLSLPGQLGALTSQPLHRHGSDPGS
Procedure, shortened: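 Kinetic two-minute fluorescence traces, sampled at 1 s, were collected following thallium stimulus of U2OS cells (1000 per well) that had been cultured overnight at 37 C and loaded with FluxOR II.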

[16] = target: Cytochrome P450 3A4 (Homo sapiens) (UniProt P08684); assay: Cytochrome P450 Family 3 Subfamily A Member 4 (CYP3A4) small molecule antagonists: luciferase reporter qHTS assay (AID 1671201); also: nearly all actives have a fitted effect of over 50% in size; also: potency is read from the fitted curve at half-maximal effect
Procedure, shortened: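 Proluciferin-to-luciferin conversion by CYP3A4, NADPH-regenerated, 1 h RT; luminescence read as RLU. Ketoconazole as control.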

[17] = target: Acetylcholinesterase (Homo sapiens) (UniProt P22303); assay: Acetylcholinesterase (AChE) small molecule antagonists: enzyme-based qHTS assay with human liver microsomes (AID 1347399; calls by dose curve; also: nearly all actives have a fitted effect of over 60% in size; also: potency is read from the fitted curve at half-maximal effect); settings: Potency: qHTS inhibition
Procedure, shortened: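 Recombinant human AChE (50 mU/mL in the enzyme mix) and human liver microsomes (0.25 mg/mL final) were preincubated with compound and NADPH (0.25 mg/mL final) for 30 min at 37 C. Acetylthiocholine/DTNB was then added; thiocholine was read colorimetrically after 10 min at room temperature.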

Row | SMILES | outcome [1] | Potency [2] | outcome [3] | Potency [4] | outcome [5] | Potency [6] | Potency [7] | Potency [8] | Potency [9] | Potency [10] | Potency [11] | Potency [12] | Potency [13] | Potency [14] | Potency [15] | Potency [16] | Potency [17]
1 | CN(C)C(=O)Nc1cccc(C(F)(F)F)c1 | inactive | inactive | inactive | inactive | inactive | inactive | inactive | inactive | inactive | inactive | inactive | inactive | inactive | 2.88 µM (active) and 3.99 µM (active) | inactive | inactive | 
2 | CN(C)C(=O)Cl | inactive | inactive | inactive | inactive | inactive | inactive | inactive | inactive | inactive | inactive | inactive | inactive | inactive | inactive | inactive | inactive | 
3 | CCOC(=O)CC(SP(=O)(OC)OC)C(=O)OCC (stereo unspecified) | inactive | inactive | inactive | inactive | inactive | inactive | inactive | 3.02 µM (active) and 3.56 µM (active) | 3.38 µM (active) and 5.64 µM (active) | 954 nM (active) and 1.42 µM (active) | inactive | 53.6 µM (active) | 67.5 µM (active) and 71 µM (active) | 75.8 µM (active) and 71 µM (active) | inactive | inactive | 
4 | CCOP(=S)(OCC)Oc1ccc([N+](=O)[O-])cc1 | inactive | inactive | inactive | inactive | inactive | inactive | 49.2 µM (active) | 64.1 µM (active) and 13.8 µM (active) | 24.5 µM (active) | 71.9 µM (active) and 15.5 µM (active) |  | 128 nM (active) and 109 nM (active) | 1.61 µM (active) and 976 nM (active) | 1.02 µM (active) and 976 nM (active) |  | 2.27 µM (active) and 2.75 µM (active) | 905 nM (active) and 616 nM (active)
5 | Cc1ccc(N=C=O)cc1N=C=O | inactive | inactive | inactive | inactive | inactive | inactive | 60.9 µM (active) and inactive | inactive | inactive | inactive | 40.9 µM (active) and 11.2 µM (active) and inactive | 36.5 µM (active) and 10 µM (active) and inactive | 36.5 µM (active) and 25.1 µM (active) and 79.6 µM (active) |  | inactive | 5.78 µM (active) and 2.82 µM (active) and inactive | 
6 | C=CC(=O)OCCCCCC(C)C | inactive | inactive | inactive | inactive | inactive | inactive | inactive | inactive | inactive | inactive | inactive | inactive | inactive | inactive | inactive | inactive | 
7 | CCOc1ccc(N)cc1 | inactive | inactive | inactive | inactive | inactive | inactive | inactive | inactive | inactive | inactive | 31.8 µM (active) and 39.9 µM (active) | 40 µM (active) and inactive |  | 35.7 µM (active) | inactive | inactive | inactive
8 | COc1nc(NC(C)C)nc(NC(C)C)n1 | inactive | inactive | inactive | inactive | inactive | inactive | 30.7 µM (active) and 54.5 µM (active) | inactive | inactive | inactive | inactive |  | inactive |  | inactive | inactive | 
9 | CNC(=O)O/N=C/C(C)(C)S(C)(=O)=O | inactive | inactive | inactive | inactive | inactive | inactive | inactive |  |  |  | inactive | inactive | inactive | inactive | inactive | inactive | 
10 | O=C(O)C(Br)Br | inactive | inactive | inactive | inactive | inactive | inactive | inactive | inactive | inactive | inactive | inactive | inactive | inactive | inactive | inactive | inactive | 
11 | Sc1ccccc1 | inactive | inactive | inactive | inactive | inactive | inactive | inactive | inactive | inactive | inactive | inactive | 18.1 µM (active) and 40.1 µM (active) | 32.2 µM (active) and 31.9 µM (active) and 56.4 µM (active) |  | inactive | inactive | 
12 | CC(C)CCCCCCOC(=O)c1ccccc1C(=O)OCCCCCCC(C)C | inactive | inactive | inactive | inactive | inactive | inactive | inactive | inactive | inactive | inactive | inactive | 71 µM (active) |  |  | inactive |  | 
13 | C=CC(=O)OCC(CC)CCCC (stereo unspecified) |  | inactive | inactive | inactive | inactive | inactive |  |  |  |  |  |  |  |  | inactive |  | 
14 | CNC(=O)O/N=C(\SC)C(=O)N(C)C |  | inactive | inactive | inactive | inactive | inactive | inactive | 1.55 µM (active) and 1.42 µM (active) | 2.45 µM (active) and 2.82 µM (active) | 489 nM (active) and 632 nM (active) | 30.9 µM (active) and 28.2 µM (active) | 34.6 µM (active) and 28.2 µM (active) | inactive |  | inactive | inactive | 
